As a reminder, the AC50 is the concentration at which the activity in the assay is half-maximal.

Activity calls are given as the source filed them. The calls were made as follows: active = hit-call score of the fitted dose curve at least 0.9, where 1 is the maximum; inactive = score below 0.9.

Drawing on PubChem BioAssay (EPA / NIEHS), this text covers outcome and AC50 for six compounds.

Holding throughout (details): mRNA level, 48 h; actives raise or lower the signal
Read-out in assay [1]: ABC Transporter (ABCB11), ABCB11 (gene 8647)
In words: LTEA_HepaRG_ABCB11: Life Technologies and Expression Analysis (LTEA) Assay for ABC Transporter (ABCB11) using HepaRG (AID 2283463). The method, boiled down: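 ABCB11 transcript levels are read by Fluidigm TaqMan qRT-PCR after 48 h chemical treatment of human HepaRG cells. Concentrations span 100 uM downward in half-log steps with 0.5% DMSO; gain or loss is fitted against DMSO controls.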

Read-out in assay [2]: ABC Transporter (ABCC2), ABCC2 (gene 1244)
In words: LTEA_HepaRG_ABCC2: Life Technologies and Expression Analysis (LTEA) Assay for ABC Transporter (ABCC2) using HepaRG (AID 2283464). In outline: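 qRT-PCR (TaqMan, Fluidigm array) read-out of ABCC2 mRNA, normalized to three housekeeping genes. Differentiated HepaRG cells were treated 48 h in serum-free induction medium with 8-point half-log series from 100 uM in 0.5% DMSO; curves fitted bidirectionally relative to DMSO.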

Read-out in assay [3]: Broad substrate specificity ATP-binding cassette transporter ABCG2 (Homo sapiens) (UniProt Q9UNQ0)
In words: LTEA_HepaRG_ABCG2: Life Technologies and Expression Analysis (LTEA) Assay for ABC Transporter (ABCG2) using HepaRG (AID 2283465). The method, boiled down:
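Read-out is ABCG2 mRNA induction or loss quantified by qRT-PCR after 48 h chemical treatment of human HepaRG cells, normalized to three housekeeping genes. Concentrations reached 100 uM top in half-log steps; fitting was bidirectional against 0.5% DMSO.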

Read-out in assay [4]: ATP-citrate lyase (ACLY), ACLY (gene 47)
In words: LTEA_HepaRG_ACLY: Life Technologies and Expression Analysis (LTEA) Assay for ATP-citrate lyase (ACLY) using HepaRG (AID 2283466). The method, boiled down: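 HepaRG, 48 h exposure, 8-pt half-log dilutions (top 100 uM), 0.5% DMSO. Readout: ACLY mRNA, TaqMan qRT-PCR, housekeeping-normalized (ACTB/GAPDH/POLR2A). Bidirectional curve fit vs DMSO.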

Read-out in assay [5]: Peroxisomal acyl-coenzyme A oxidase 1 (ACOX1) gene, ACOX1 (gene 51)
Kind of assay: LTEA_HepaRG_ACOX1: Life Technologies and Expression Analysis (LTEA) Assay for Peroxisomal acyl-coenzyme A oxidase 1 (ACOX1) gene using HepaRG (AID 2283467). In outline:
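Measured by qRT-PCR against three housekeeping genes: ACOX1 transcript change in human HepaRG cells after 48 h dosing. Concentrations ran up to 100 uM in half-log steps. Curves were fitted bidirectionally relative to 0.5% DMSO.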

Read-out in assay [6]: Alkaline Phosphatase, Placental (ALPP) gene, ALPP (gene 250)
In words: LTEA_HepaRG_ALPP: Life Technologies and Expression Analysis (LTEA) Assay for Alkaline Phosphatase, Placental (ALPP) gene using HepaRG (AID 2283468).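 As to AC50: differentiated human HepaRG liver cells in serum-free induction medium.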 The method, boiled down: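 qRT-PCR readout of ALPP mRNA (Fluidigm TaqMan), normalized to ACTB/GAPDH/POLR2A, after 48 h chemical exposure of HepaRG cells; 8-point half-log series, top 100 uM, 0.5% DMSO vehicle. Bidirectional curve fit versus DMSO baseline.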

Read-out in assay [7]: Bcl-2 (BAD) gene, BAD (gene 572)
In words: LTEA_HepaRG_BAD: Life Technologies and Expression Analysis (LTEA) Assay for Bcl-2 (BAD) gene using HepaRG (AID 2283469). The method, boiled down: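 BAD transcript change, measured by qRT-PCR against three housekeeping genes and fitted in both directions relative to 0.5% DMSO, after 48 h chemical treatment of human HepaRG liver cells at concentrations up to 100 uM.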

Read-out in assay [8]: Bcl-2 (BAX) gene, BAX (gene 581)
Kind of assay: LTEA_HepaRG_BAX: Life Technologies and Expression Analysis (LTEA) Assay for Bcl-2 (BAX) gene using HepaRG (AID 2283470). In outline: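 Concentration-response endpoint fitted in both directions relative to 0.5% DMSO vehicle. Human HepaRG cultures receive test chemicals for 48 h at up to 100 uM; BAX mRNA is quantified by qRT-PCR against housekeeping genes.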

Read-out in assay [9]: adenosine kinase (ADK) gene, ADK (gene 132)
In words: LTEA_HepaRG_ADK: Life Technologies and Expression Analysis (LTEA) Assay for adenosine kinase (ADK) gene using HepaRG (AID 2283471). The method, boiled down: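 HepaRG (human liver), 48 h chemical exposure, 8-pt half-log series, top 100 uM, 0.5% DMSO vehicle. Readout: ADK mRNA by qRT-PCR vs housekeeping genes; bidirectional curve fit relative to DMSO baseline.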

Read-out in assay [10]: BCL2L11 (gene 10018)
In words: LTEA_HepaRG_BCL2L11: Life Technologies and Expression Analysis (LTEA) Assay for Bcl-2 (BCL2L11) gene using HepaRG (AID 2283473). The method, boiled down: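 HepaRG, 48 h exposure, 8-pt half-log series from 100 uM in 0.5% DMSO, duplicates; qRT-PCR (Fluidigm TaqMan) for BCL2L11, housekeeping-normalized; bidirectional curve fit relative to DMSO baseline.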

Read-out in assay [11]: Apolipoprotein A-V (APOA5) gene, APOA5 (gene 116519)
In words: LTEA_HepaRG_APOA5: Life Technologies and Expression Analysis (LTEA) Assay for Apolipoprotein A-V (APOA5) gene using HepaRG (AID 2283474). In outline:
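HepaRG, 48 h chemical exposure in serum-free induction medium, 8-pt half-log series (top 100 uM), 0.5% DMSO vehicle, duplicates. Readout: APOA5 mRNA by qRT-PCR, housekeeping-normalized; bidirectional fit vs DMSO baseline.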

Read-out in assay [12]: Apoptosis regulator Bcl-2 (Homo sapiens) (UniProt P10415)
In words: LTEA_HepaRG_BCL2: Life Technologies and Expression Analysis (LTEA) Assay for Bcl-2 gene using HepaRG (AID 2283475). The method, boiled down: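 Expression change of BCL2 mRNA in HepaRG after 48 h dosing, quantified by TaqMan qRT-PCR against three endogenous controls. Concentration-response used eight points up to 100 uM, vehicle 0.5% DMSO.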

Read-out in assay [13]: Bcl-2 (BID) gene, BID (gene 637)
Kind of assay: LTEA_HepaRG_BID: Life Technologies and Expression Analysis (LTEA) Assay for Bcl-2 (BID) gene using HepaRG (AID 2283476). In outline:
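Gain or loss of BID expression is fitted relative to 0.5% DMSO vehicle. Human HepaRG liver cells received a 48 h chemical exposure over an eight-point concentration range.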

Read-out in assay [14]: Caspase-3 (Homo sapiens) (UniProt P42574)
In words: LTEA_HepaRG_CASP3: Life Technologies and Expression Analysis (LTEA) Assay for cysteine-aspartic acid protease (CASP3) using HepaRG (AID 2283477). In outline: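 HepaRG, 48 h exposure, 8 conc. (top 100 uM, half-log steps, duplicate), 0.5% DMSO vehicle; qRT-PCR of CASP3 transcript, housekeeping-normalised (ACTB/GAPDH/POLR2A); bidirectional curve fit vs DMSO baseline.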

Read-out in assay [15]: Cytochrome P450 (CYP24A1), CYP24A1 (gene 1591)
In words: LTEA_HepaRG_CYP24A1: Life Technologies and Expression Analysis (LTEA) Assay for Cytochrome P450 (CYP24A1) using HepaRG (AID 2283478). The method, boiled down: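 qRT-PCR read-out: CYP24A1 transcript levels normalized to three housekeeping genes, bidirectional curve fits against 0.5% DMSO baseline. Human HepaRG cells treated 48 h with chemicals at eight concentrations from 100 uM in half-log steps.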

Read-out in assay [16]: Cytochrome P450 (CYP1A2), CYP1A2 (gene 1544)
In words: LTEA_HepaRG_CYP1A2: Life Technologies and Expression Analysis (LTEA) Assay for Cytochrome P450 (CYP1A2) using HepaRG (AID 2283479). The method, boiled down: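 HepaRG, 48 h exposure, top 100 uM, half-log 8-pt, 0.5% DMSO vehicle, duplicates. Readout: TaqMan qRT-PCR of CYP1A2 mRNA, housekeeping-normalized (ACTB/GAPDH/POLR2A). Gain/loss fit relative to DMSO baseline.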

Read-out in assay [17]: cysteine-aspartic acid protease (CASP8), CASP8 (gene 841)
Kind of assay: LTEA_HepaRG_CASP8: Life Technologies and Expression Analysis (LTEA) Assay for cysteine-aspartic acid protease (CASP8) using HepaRG (AID 2283480). In outline:
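HepaRG, 48 h exposure, duplicate wells; 8 conc, half-log from 100 uM, 0.5% DMSO. Serum-free induction medium. CASP8 mRNA by TaqMan qRT-PCR, norm. ACTB/GAPDH/POLR2A; gain/loss fitted vs DMSO.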

Read-out in assay [18]: Cytochrome P450 (CYP2B6), CYP2B6 (gene 1555)
Kind of assay: LTEA_HepaRG_CYP2B6: Life Technologies and Expression Analysis (LTEA) Assay for Cytochrome P450 (CYP2B6) using HepaRG (AID 2283481). The method, boiled down: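 Read-out is CYP2B6 mRNA by TaqMan qRT-PCR, normalized to three housekeeping genes and fitted bidirectionally against 0.5% DMSO baseline. Human HepaRG cells received test chemicals for 48 h, top concentration 100 uM, half-log dilutions.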

Read-out in assay [19]: Cytochrome P450 2C19 (Homo sapiens) (UniProt P33261)
In words: LTEA_HepaRG_CYP2C19: Life Technologies and Expression Analysis (LTEA) Assay for CYP2C19 using HepaRG (AID 2283482). The method, boiled down:
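HepaRG, 48 h chemical exposure, 8-pt half-log series from 100 uM in 0.5% DMSO, duplicates. Readout: CYP2C19 mRNA by TaqMan qRT-PCR, housekeeping-normalized. Bidirectional fit vs DMSO baseline; phenobarbital 1mM as induction control.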

Read-out in assay [20]: Alpha-fetoprotein (AFP) gene, AFP (gene 174)
Kind of assay: LTEA_HepaRG_AFP: Life Technologies and Expression Analysis (LTEA) Assay for Alpha-fetoprotein (AFP) gene using HepaRG (AID 2283472). In outline: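 After a 48 h plating period, cells are moved to serum-free induction medium and dosed in duplicate (100 uM maximum, half-log dilutions, 0.5% DMSO) for another 48 h. Total RNA goes to TaqMan qRT-PCR; AFP signal is housekeeping-normalized.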

Chain of Cytochrome P450 2C19 (Homo sapiens) (P33261 whole entry, looked up): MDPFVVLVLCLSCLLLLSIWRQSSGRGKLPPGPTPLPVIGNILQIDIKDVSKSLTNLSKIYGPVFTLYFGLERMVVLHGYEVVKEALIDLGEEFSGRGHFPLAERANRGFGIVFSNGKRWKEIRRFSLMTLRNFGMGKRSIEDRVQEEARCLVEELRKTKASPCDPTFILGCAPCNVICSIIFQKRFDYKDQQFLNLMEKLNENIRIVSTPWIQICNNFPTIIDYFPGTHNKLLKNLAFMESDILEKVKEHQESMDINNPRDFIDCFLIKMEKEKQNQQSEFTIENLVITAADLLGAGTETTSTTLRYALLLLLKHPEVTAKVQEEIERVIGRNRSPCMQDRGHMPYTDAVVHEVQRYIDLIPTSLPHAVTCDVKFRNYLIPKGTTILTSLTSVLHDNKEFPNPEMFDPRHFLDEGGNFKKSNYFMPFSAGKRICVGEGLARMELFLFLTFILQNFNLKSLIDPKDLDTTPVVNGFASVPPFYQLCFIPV
Chain of Caspase-3 (Homo sapiens) (P42574 whole entry, looked up): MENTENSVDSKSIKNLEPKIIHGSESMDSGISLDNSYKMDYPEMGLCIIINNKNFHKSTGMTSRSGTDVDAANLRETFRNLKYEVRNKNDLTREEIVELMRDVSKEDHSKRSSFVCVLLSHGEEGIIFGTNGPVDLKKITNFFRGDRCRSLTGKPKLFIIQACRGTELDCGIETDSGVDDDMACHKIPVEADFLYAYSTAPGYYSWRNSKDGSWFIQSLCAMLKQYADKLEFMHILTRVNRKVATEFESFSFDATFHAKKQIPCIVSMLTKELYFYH
Chain of Apoptosis regulator Bcl-2 (Homo sapiens) (P10415 whole entry, looked up): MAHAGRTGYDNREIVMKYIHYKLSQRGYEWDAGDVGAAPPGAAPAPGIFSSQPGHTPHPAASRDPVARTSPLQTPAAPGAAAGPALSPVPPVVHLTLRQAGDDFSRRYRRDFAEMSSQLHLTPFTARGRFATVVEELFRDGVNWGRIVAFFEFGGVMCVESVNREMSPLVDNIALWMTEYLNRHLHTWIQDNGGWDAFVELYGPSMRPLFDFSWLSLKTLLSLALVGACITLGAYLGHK
Chain of Broad substrate specificity ATP-binding cassette transporter ABCG2 (Homo sapiens) (Q9UNQ0 whole entry, looked up): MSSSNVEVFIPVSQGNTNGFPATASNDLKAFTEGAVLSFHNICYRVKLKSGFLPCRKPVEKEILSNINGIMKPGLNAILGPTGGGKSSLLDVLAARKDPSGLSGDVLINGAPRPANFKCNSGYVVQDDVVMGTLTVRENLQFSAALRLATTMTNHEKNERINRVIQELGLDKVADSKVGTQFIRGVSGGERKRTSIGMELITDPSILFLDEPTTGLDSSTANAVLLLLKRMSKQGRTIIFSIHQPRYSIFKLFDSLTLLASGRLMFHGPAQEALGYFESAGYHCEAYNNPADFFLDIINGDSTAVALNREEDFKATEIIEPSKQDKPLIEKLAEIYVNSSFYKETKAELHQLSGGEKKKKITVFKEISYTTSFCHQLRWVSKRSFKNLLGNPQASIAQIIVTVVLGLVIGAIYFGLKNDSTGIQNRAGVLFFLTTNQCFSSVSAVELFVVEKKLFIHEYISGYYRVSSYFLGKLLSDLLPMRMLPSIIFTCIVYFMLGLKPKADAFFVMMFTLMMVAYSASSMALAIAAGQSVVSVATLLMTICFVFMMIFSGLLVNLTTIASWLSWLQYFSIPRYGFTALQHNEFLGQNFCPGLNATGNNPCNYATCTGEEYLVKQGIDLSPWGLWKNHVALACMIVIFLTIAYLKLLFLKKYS

As to `CCOCCOCCOCCO`, the compound was called inactive in assay [1], in assay [2], in assay [3], in assay [4], in assay [5] and in assay [6]. In addition, the call in [7], in assay [8], in assay [9], in [10], in [11] and in [12] was inactive. In addition, the compound was classed as inactive in assay [13], in [14], in assay [15], in assay [16], in [17] and in assay [18]. Besides, the outcome in [19] was inactive.
Consider `CCn1nc(Cc2ccccc2)cc1C1CCN(C[C@H]2C[C@H](N(C)[C@@H](C(=O)O)C(C)C)C[C@@H]2c2cccc(F)c2)CC1`, for which the compound was classed as inactive in assay [1], in assay [2], in assay [3], in [5], in assay [7] and in assay [8]. Besides, the compound was called inactive in assay [9], in [10], in assay [11], in assay [12], in [13] and in assay [14]. Besides, the outcome in assay [15] was inactive. In addition, the AC50 in assay [4] is 75.7 µM (active); in assay [6] it was 23.8 µM (active); in assay [16], 79.9 µM (active); in assay [18], 13.7 µM (active); in assay [19] it was 17.6 µM (active).
For the compound `On1ccccc1=S`, the call in assay [1], in assay [3], in assay [4], in assay [5], in assay [6] and in assay [7] was inactive. For the same compound, the compound was classed as inactive in assay [8], in assay [9], in [20], in [10], in assay [11] and in assay [12]. Moreover, the outcome in assay [13], in assay [14], in assay [15], in assay [16], in assay [17] and in [18] was inactive. In addition, the compound was classed as inactive in assay [19].
Regarding `CC(C)=CCCC(C)=CC=O`, the result in [1], in assay [3], in assay [4], in [5], in assay [6] and in assay [7] was inactive. Further, the call in assay [8], in assay [9], in [20], in assay [10], in [11] and in assay [12] was inactive. In addition, the outcome in assay [13], in [14], in [15], in [16], in [17] and in assay [19] was inactive. In addition, the AC50 in assay [18] is 50 µM (active).
As for `COC(=O)c1c(Cl)c(Cl)c(C(=O)OC)c(Cl)c1Cl`, the compound was classed as inactive in assay [1], in [2], in [3], in assay [4], in assay [5] and in assay [6]. Moreover, the compound was called inactive in assay [7], in assay [8], in assay [9], in assay [10], in [11] and in [12]. Further, the call in assay [13], in assay [14], in [15], in assay [16], in assay [18] and in assay [19] was inactive.
As for `O=C(NS(=O)(=O)/C=C/c1ccccc1)c1ccc(F)cc1Cl`, the AC50 in [1] is 50 µM (active); in assay [2], 4.56 µM (active); in assay [18], 0.459 µM (active); in [19], 2.51 µM (active). Besides, the compound was called inactive in assay [3], in assay [4], in assay [5], in [6], in assay [7] and in [8]. For the same compound, the outcome in [9], in assay [10], in assay [11], in assay [12], in [13] and in [14] was inactive. The compound was classed as inactive in assay [15], in assay [16] and in assay [17].
